This is an account of results in PubChem BioAssay (NCI).

Compounds without any hit were thinned out: in the full panel of roughly 79,000, 15% have a hit. Values without a mark were called inactive. Active and inactive are the calls of the source. No stated cut-off is given here; in the data, active means growth inhibition above about 70%; inactive means the rest.

The assay in a line: NCI Yeast Anticancer Drug Screen. Data for the mec2-1 strain (AID 157). The conditions noted are these: S. cerevisiae mec2-1 strain, at 50.0 µM, hits give high values. How it is done:
Growth inhibition of yeast strains with defined genetic alterations is measured as a screen for potential anti-cancer activity. Selected strains with alterations in DNA damage repair or cell cycle control were exposed to compounds and growth inhibition was measured relative to vehicle treated controls. The strain used in this assay is mec2-1
Turning to `CCCCCSP(SCCCCC)c1ccccc1`, the growth inhibition is 67.3%. Next, `CC(C)CC(NC(=O)CF)C(=O)O` (stereo not given): 0.05%; `COc1ccc(C(OCC2OC(n3ccc(Oc4c(F)c(F)c(F)c(F)c4F)nc3=O)CC2OP(OCCC#N)N(C(C)C)C(C)C)(c2ccccc2)c2ccc(OC)cc2)cc1` (stereo not given): 4.8%. Consider `COC(N)=O`, for which the growth inhibition was -10.2%.

As for `Nc1ccc2ncccc2c1` (tested in a mixture with another compound), the growth inhibition is 97.5% (active). As to `CNC(=O)N1CN(c2ccccc2)C2(CCN(CCCC3(c4ccc(F)cc4)OCCO3)CC2)C1=O`, the growth inhibition was -9.5%. On to `COc1ccc(CCF)cc1`, for which the growth inhibition is 4%. The value for `CC(C)/C=C/C1(C(C)C)C(=O)NC(=O)NC1=O` was 9.5%; that for `O=c1oc2ccccc2c(O)c1C(c1ccc2c(c1)OCO2)c1c(O)c2ccccc2oc1=O` was -4.75%; that for `O=C(O)c1ccccc1N(CCO)CCCl` was -10.4%. The value for `O=C(NCC(O)CO)c1cc(N(CCCl)CCCl)c([N+](=O)[O-])cc1[N+](=O)[O-]` (stereo not given) was -35.9%. With `COc1cc(N(CCCl)CCCl)c(OC)cc1C=Nc1cccc(Cl)c1`, the growth inhibition is 10.3%. Next, `CC(C)NCc1ccccc1`: -12.3%; `CC(C)CN(CC(C)C)[N+](=O)[O-]`: 1.45%; `c1ccc([As](c2ccccc2)c2ccccc2)cc1`: -0.95%.

With `CC[N+](CC)(CC)CC.[C-]#[O+].[C-]#[O+].[C-]#[O+].[Cr+4].[c-]1[c-][c-][cH-][c-]1`, the growth inhibition is 12.4%.

Turning to `[C-]#[O+].[C-]#[O+].[C-]#[O+].[C-]#[O+].[C-]#[O+].[C-]#[O+].[Fe].[Fe].c1ccc([P-]c2ccccc2[P-]c2ccccc2)cc1` (stereo not given), the growth inhibition was 26.9%. Next, `CCC1(CCC(C)C)C(=O)NC(=O)N(C)C1=O` (stereo not given): -1.2%; `CN1C(=O)C2(c3ccccc31)C1CC3C(CO1)C1C2C3(CO)CN1C#N` (stereo not given): 12.9%. Turning to `Cc1ccc2[nH]cc(CCN)c2c1`, the growth inhibition is -53.1%. Next, `[Se]=[Hf]=[Se]`: -24.7%; `COc1cc(C2(C)CCCCC2)c(OC)cc1C1(C)CCCCC1`: 1.25%.

On to `C/C(CCl)=N\NC1=NC(C)(CCl)P(=O)(NNc2ncccn2)S1` (stereo not given), for which the growth inhibition is 11.2%. Turning to `c1cc(C[N+]23CN4CN(CN(C4)C2)C3)cs1`, the growth inhibition is 14.2%. For `CC[C@H]1CN2CCc3cc(OC)c(OC)cc3[C@@H]2C[C@@H]1C[C@H]1NCCc2c1[nH]c1ccc(O)cc21`, the growth inhibition was 17.3%.

Regarding `[Se]=P(NC1CCCCC1)(NC1CCCCC1)NC1CCCCC1`, the growth inhibition is -0.9%.

For `CN(C)C(=S)Oc1c(S(=O)(=O)F)ccc(Cl)c1Cl`, the growth inhibition was 88% (active). Take `c1cc[c]([Ge]([c]2ccccc2)[c]2ccccc2)cc1`: the growth inhibition was -3.8%.

Regarding `CC(=O)[O][Sn]([CH2]C1CCCC1)([CH2]C1CCCC1)[CH2]C1CCCC1`, the growth inhibition is 99.3% (active). As for `C1CC[N-]CC1.C1CC[N-]CC1.[Cl][Pt+2]([Cl])([Cl])[Cl]`, the growth inhibition is -10.3%. Next, `[CH3][Sn]([CH3])([O]S(=O)c1ccc(Cl)cc1)[O]S(=O)c1ccc(Cl)cc1` (stereo not given): -9.3%; `CC/C=C/C1(C(C)C)C(=O)NC(=O)NC1=O` (tested in a mixture with another compound): 0.35%; `O=c1[nH]cc(Cn2cccc3c(=O)ncnc2-3)c(=O)[nH]1`: 5.05%. The value for `CC(=O)Nc1nn[nH]n1` was 14.4%; that for `CC(=O)Nc1ccc([As](=O)(O)O)cc1[N+](=O)[O-]` was -12.3%.

`N#C[CH2][Sn]([c]1ccccc1)([c]1ccccc1)[c]1ccccc1`: the growth inhibition was 98.8% (active).

For `Cc1ccc2[nH]c(=S)n(-c3cccc(C(F)(F)F)c3)c(=O)c2c1`, the growth inhibition is 6.35%.

As for `CCCCCCCCCCCCCCCC[As](=O)(O)CCCCCCCCCCCCCCCC`, the growth inhibition was 13.7%. The value for `C=C1CCN2CC[C@@H](OC(=O)/C(C)=C\C)[C@@H]12` was 1.3%; that for `CN(C)c1ccccc1` was 42.1%.
